From PubChem BioAssay AID977624 (Broad Institute, 2014)
Among all 1,800 compounds or so, fewer than 10 were called active. Inconclusive results (about 44%) are left out. A selection follows. Values without a mark were called inactive.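 The calls were made as follows: active = compound lowering the normal-ribosome reporter at least twice as much as the humanized-ribosome reporter, growth loss under a set limit; inconclusive = no clear call, values can overlap the other calls; inactive = the rest.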

test: growth inhibition of wild-type GFP E. coli, dose response, h34 mutant RFP, cherry-pick (AID 977624); conditions: E. coli wild-type GFP strain growth, fluorescence, 24 h; series mostly up to 50 µM; activity change, negative = inhibition: at the top concentration

| SMILES | activity change, negative = inhibition |
| --- | --- |
| COc1cccc(NC(=O)c2ccc(C(=O)c3ccccc3)o2)c1 | -3.61 |
| COc1ccc(C(=O)C2CCCN(C(=O)c3noc4c3CCCC4)C2)cc1F (stereo not drawn) | 9.37 |
| COc1ccc(C(=O)N(c2ccccc2)c2nccc3ccccc23)cc1OC | 6.84 |
| COc1ccc(C2CC(=O)CCN2S(=O)(=O)c2ccc(C)cc2)cc1 (stereo not drawn) | -6.06 |
| O=C(NCc1ccc(S(=O)(=O)Nc2ccccc2Cl)s1)c1ccccc1 | 3.75 |
| Cc1ccc(C)c(-c2[nH]ncc2CN2CCCC(CO)(Cc3ccccc3C)C2)c1 (stereo not drawn) | 0.321 |
| Cc1nn(-c2cccc(Cl)c2)nc1C(=O)O | -8.21 |
| CC1CCN(c2ccc3nnc(CCC(=O)Nc4cccc(F)c4)n3n2)CC1 | -8.21 |
| O=C1c2ccccc2NC(c2ccc(-c3cccc([N+](=O)[O-])c3)o2)N1O (stereo not drawn) | -11.5 |
| COc1ccc(OC)c(-c2csc(NC(=O)C3COc4ccccc4O3)n2)c1 (stereo not drawn) | -3.69 |
| COc1ccc(-n2nc3cc(N)c(Br)cc3n2)cc1 | -3.96 |
| CN1C(=O)c2cc(NC(=O)c3cccc(F)c3)ccc2OC[C@H]2O[C@@H](CC(=O)N3CCc4ccccc4C3)CC[C@@H]21 | -5.65 |
| Brc1cc2c(cc1Br)OCCOCCOCCO2 | 3.87 |
| COC(=O)CC#C[C@H](C)[C@@H](NS(=O)(=O)c1ccc([N+](=O)[O-])cc1)C(C)(C)C | 14.2 |
| Cc1cc(C(=O)NCCC2=CCCCC2)ccc1[N+](=O)[O-] | -3.82 |
| CN(C)S(=O)(=O)c1ccc(Cl)c(C(=O)OCC(=O)NC(=O)c2cccn2C)c1 | 7.26 |
| COC(=O)c1cc(S(=O)(=O)NCc2ccc3c(c2)OCO3)cn1C | 0.059 |

| SMILES | activity change, negative = inhibition |
| --- | --- |
| Cc1ccc(-c2cc(-c3ccc(C)cc3)[n+](-c3ccc(C(=O)[O-])cc3)c(-c3ccc(C)cc3)c2)cc1 | 11 |
| CC(=O)Nc1ccc(NS(=O)(=O)c2ccc(Cl)s2)cc1 | 2.3 |
| CN(c1ccc(C(=O)NCc2cccs2)cc1)S(=O)(=O)c1ccccc1 | -3 |
| CCn1nc(C(=O)OCc2cccc(S(=O)(=O)N(C)C)c2)c2ccccc2c1=O | 3.66 |
| COc1cccc(NC(=O)CSc2nc3c(sc4ccccc43)c(=O)n2CCN(C)C)c1 | 10.7 |
| O=C(CC1C(=O)NCCN1CC1CCCCC1)NCc1ccc(F)cc1F (stereo not drawn) | 5.47 |
| CC(=O)N1CCN(c2nc(-c3cccs3)nc3ccccc23)CC1 | -6.03 |
| COc1ccc(NC(=O)c2sccc2-n2cccc2)cc1 | 7.88 |
| O=C(Cc1ccc(NC(=O)C2CCCN(C(=O)CCc3ccccc3)C2)cc1)Nc1cccc(C(=O)N2CCCC2)c1 (stereo not drawn) | 2.02 |
| COc1ccc(Nc2nc(NCCO)nc(N3CCCC3)n2)cc1 | -2.08 |
| CC(C)[C@H](NC(=O)c1ccc([N+](=O)[O-])cc1Cl)C(=O)N1CCN(C/C=C/c2ccccc2)CC1 | -11.6 |
| COc1ccccc1NC(=O)CN1CCSc2ccccc21 | -10.7 |
| O=C(NCc1ccccc1Cl)[C@H]1CCCN1C(=O)[C@H]1CCCN1C(=O)c1cccc2ccccc12 | 0.914 |
| CC1(C(=O)Nc2ccc3c(c2)OCCO3)CSCC(=O)N1CCOc1ccccc1 (stereo not drawn) | 6.15 |
| O=S(=O)(c1cnc(Cl)c(Cl)c1)N1CCCc2ccccc21 | 2.93 |
| CCOC(=O)C1(CCCc2ccccc2)CCN(C(=O)CCn2cncn2)CC1 | 11.3 |
